About 2,000 (36%) of roughly 5,500 compounds were called active. Inconclusive results (about 18%) are left out. No stated cut-off is given here; in the data, active means normalized growth mostly below about 0.91 (no sharp cut-off); inconclusive means no clear call, values can overlap the other calls; inactive means mostly above about 0.92. The list shows a part of the results.
Experiment: chemical genetic growth profiling, strain panel (AID 1159580);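 further: tested at 20 µM; growth read once vehicle control cultures reached saturation at 30 °C; 1 = growth at the plate median or of vehicle wells; lower values mean less growth of the strain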
Conditions: growth OD

Measured: normalized growth

CC(=O)O[C@H]1CC[C@@]2(C)C(=CCC3C2CC[C@@]2(C)C3CC[C@@H]2C(C)CCCC(C)C)C1 (stereo partly drawn)
inactive: S. cerevisiae deletion strains, locus YJR066W, strain TOR1, hits give low values 0.96 | S. cerevisiae deletion strains, locus YKL009W, strain mrt4, hits give low values 1.05 | S. cerevisiae deletion strains, locus YKL068W, hits give low values 1 | S. cerevisiae deletion strains, locus YKL085W, strain MDH1 (second series), hits give low values 1.01 | S. cerevisiae deletion strains, locus YKL085W, strain MDH1, hits give low values 1.01 | S. cerevisiae deletion strains, locus YKL160W, strain elf1, hits give low values 0.997 | S. cerevisiae deletion strains, locus YKL190W, strain CNB1, hits give low values 1.01 | S. cerevisiae deletion strains, locus YKR001C, strain vps1, hits give low values 1.06 | S. cerevisiae deletion strains, locus YKR026C, strain gcn3, hits give low values 0.991 | S. cerevisiae deletion strains, locus YKR091W, strain srl3, hits give low values 0.998 | S. cerevisiae deletion strains, locus YLL001W, strain dnm1, hits give low values 0.997 | S. cerevisiae deletion strains, locus YLL026W, hits give low values 0.995 | S. cerevisiae deletion strains, locus YLL041C, strain sdh2, hits give low values 0.995 | S. cerevisiae deletion strains, locus YLR027C, strain aat2, hits give low values 0.979 | S. cerevisiae deletion strains, locus YLR039C, strain RIC1, hits give low values 1.08 | S. cerevisiae deletion strains, locus YLR058C, strain SHM2, hits give low values 1.01 | S. cerevisiae deletion strains, locus YLR102C, strain apc9, hits give low values 1.01 | S. cerevisiae deletion strains, locus YLR113W, strain HOG1, hits give low values 0.95 | S. cerevisiae deletion strains, locus YLR221C, strain rsa3, hits give low values 0.979 | S. cerevisiae deletion strains, locus YLR258W, strain gsy2, hits give low values 1.01 | S. cerevisiae deletion strains, locus YLR262C, strain YPT6 (second series), hits give low values 1.01 | S. cerevisiae deletion strains, locus YLR262C, strain YPT6, hits give low values 1.14 | S. cerevisiae deletion strains, locus YLR268W, strain sec22, hits give low values 1.03 | S. cerevisiae deletion strains, locus YLR320W, strain mms22, hits give low values 0.98 | S. cerevisiae deletion strains, locus YLR330W, strain CHS5, hits give low values 1.02 | S. cerevisiae deletion strains, locus YLR342W, strain FKS1 (second series), hits give low values 1.07 | S. cerevisiae deletion strains, locus YLR342W, strain FKS1, hits give low values 0.994 | S. cerevisiae deletion strains, locus YLR357W, strain rsc2, hits give low values 0.985 | S. cerevisiae deletion strains, locus YLR370C, strain arc18, hits give low values 0.991 | S. cerevisiae deletion strains, locus YLR371W, strain rom2, hits give low values 1.02 | S. cerevisiae deletion strains, locus YLR384C, strain iki3, hits give low values 1.01 | S. cerevisiae deletion strains, locus YLR418C, strain cdc73, hits give low values 1.04 | S. cerevisiae deletion strains, locus YML016C, strain PPZ1, hits give low values 1.01 | S. cerevisiae deletion strains, locus YML032C, strain rad52, hits give low values 1.02 | S. cerevisiae deletion strains, locus YML120C, strain ndi1, hits give low values 1 | S. cerevisiae deletion strains, locus YML124C, strain tub3, hits give low values 1.02 | S. cerevisiae deletion strains, locus YMR058W, strain fet3, hits give low values 0.913 | S. cerevisiae deletion strains, locus YMR078C, strain ctf18, hits give low values 1.02 | S. cerevisiae deletion strains, locus YMR125W, strain sto1, hits give low values 0.995 | S. cerevisiae deletion strains, locus YMR129W, hits give low values 0.997 | S. cerevisiae deletion strains, locus YMR205C, strain PFK2, hits give low values 1 | S. cerevisiae deletion strains, locus YMR223W, strain ubp8, hits give low values 1.03 | S. cerevisiae deletion strains, locus YMR231W, strain pep5, hits give low values 0.965 | S. cerevisiae deletion strains, locus YMR307W, strain GAS1, hits give low values 1.03 | S. cerevisiae deletion strains, locus YNL067W, strain RPL9B, hits give low values 1.02 | S. cerevisiae deletion strains, locus YNL071W, strain lat1, hits give low values 0.999 | S. cerevisiae deletion strains, locus YNL128W, strain TEP1, hits give low values 1.02 | S. cerevisiae deletion strains, locus YNL153C, strain GIM3, hits give low values 1.02 | S. cerevisiae deletion strains, locus YNL183C, strain NPR1, hits give low values 0.906 | S. cerevisiae deletion strains, locus YNL209W, strain ssb2, hits give low values 0.999 | S. cerevisiae deletion strains, locus YNL233W, strain BNI4, hits give low values 1 | S. cerevisiae deletion strains, locus YNL248C, strain rpa49, hits give low values 1 | S. cerevisiae deletion strains, locus YNL250W, strain rad50, hits give low values 1.02 | S. cerevisiae deletion strains, locus YNL271C, strain bni1, hits give low values 1.04 | S. cerevisiae deletion strains, locus YNL298W, strain CLA4, hits give low values 1.02 | S. cerevisiae deletion strains, locus YNL307C, strain MCK1, hits give low values 1.03 | S. cerevisiae deletion strains, locus YNL322C, strain KRE1 (second series), hits give low values 0.989 | S. cerevisiae deletion strains, locus YNR049C, strain mso1, hits give low values 0.988 | S. cerevisiae deletion strains, locus YNR052C, strain pop2, hits give low values 1.02 | S. cerevisiae deletion strains, locus YOL012C, strain htz1 0.984 | S. cerevisiae deletion strains, locus YOL147C, strain pex11, hits give low values 1.02 | S. cerevisiae deletion strains, locus YOR001W, strain rrp6, hits give low values 0.974 | S. cerevisiae deletion strains, locus YOR061W, strain CKA2, hits give low values 1.01 | S. cerevisiae deletion strains, locus YOR069W, strain VPS5, hits give low values 1.01 | S. cerevisiae deletion strains, locus YOR070C, strain gyp1, hits give low values 0.989 | S. cerevisiae deletion strains, locus YOR080W, strain dia2, hits give low values 0.983 | S. cerevisiae deletion strains, locus YOR083W, strain WHI5, hits give low values 1.01 | S. cerevisiae deletion strains, locus YOR106W, strain vam3, hits give low values 1.04 | S. cerevisiae deletion strains, locus YOR136W, strain idh2, hits give low values 1.03 | S. cerevisiae deletion strains, locus YOR144C, strain elg1, hits give low values 1.02 | S. cerevisiae deletion strains, locus YOR184W, strain ser1, hits give low values 1.02 | S. cerevisiae deletion strains, locus YOR231W, strain MKK1, hits give low values 0.972 | S. cerevisiae deletion strains, locus YOR265W, strain rbl2, hits give low values 0.995 | S. cerevisiae deletion strains, locus YOR270C, strain vph1, hits give low values 1.04 | S. cerevisiae deletion strains, locus YOR290C, strain snf2, hits give low values 1 | S. cerevisiae deletion strains, locus YOR316C, strain cot1, hits give low values 1.02 | S. cerevisiae deletion strains, locus YPL051W, strain arl3, hits give low values 0.982 | S. cerevisiae deletion strains, locus YPL078C, strain atp4, hits give low values 1.01 | S. cerevisiae deletion strains, locus YPL106C, strain sse1, hits give low values 0.975 | S. cerevisiae deletion strains, locus YPL240C, strain hsp82, hits give low values 1 | S. cerevisiae deletion strains, locus YPL241C, strain CIN2, hits give low values 1.01 | S. cerevisiae deletion strains, locus YPL256C, strain CLN2, hits give low values 0.964 | S. cerevisiae deletion strains, locus YPR119W, strain clb2, hits give low values 1.01 | S. cerevisiae deletion strains, locus YPR141C, strain kar3, hits give low values 1.02 | S. cerevisiae deletion strains, locus YPR163C, strain tif3, hits give low values 1.04 | S. cerevisiae deletion strains, locus YPR167C, strain met16, hits give low values 1.03 | S. cerevisiae deletion strains, strain wtn01, hits give low values 1.04 | S. cerevisiae strains, strain wild type, hits give low values 1.01

Reference: PubChem BioAssay AID1159580 (chemical genetic matrix, 2015)
